# Screening data from PubChem BioAssay.
# TDP1 cell CPT: DT40-hTDP1 cell growth loss with CPT. Potency, µM (series often up to 46.2 µM), inactives show at the highest dose activity change, negative = growth inhibition, usual class: inhibitors. chicken DT40 Tdp1-/-;hTDP1 cells + 20 nM CPT, ATP luminescence, 48 h. 12% of 420,000 active; also: nearly all actives have a fitted effect of over 55% in size
#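 Chicken DT40 Tdp1-/- cells stably complemented with human TDP1 were seeded at 400 cells/well in medium containing 20 nM camptothecin, exposed to pin-transferred compounds, and grown at 37 °C for at least 48 hr. Viability was read as ATP luminescence.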
# DT40 TDP1 no CPT: qHTS for Inhibitors of human tyrosyl-DNA phosphodiesterase 1 (TDP1): qHTS in cells in absence of CPT; DT40 Tdp1-/- hTDP1 cells, no CPT, ATP luminescence, 48 h; Potency, µM (series often up to 46.2 µM), for the others: top-dose activity change, negative = growth inhibition, usual class: inhibitors; 15% of 420,000 active; also: nearly all actives have a fitted effect of over 55% in size
#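 No-CPT arm: Tdp1-/-;hTDP1 DT40 cells (400/well) plus compounds, incubated ≥48 hr at 37 °C. Readout CellTiter-Glo luminescence.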
# RORg inh: blocks mouse ROR gamma transcriptional activity; P51450; Drosophila S2 Gal4-RORgamma UAS-luciferase reporter, 20 h; Potency, µM (doses to about 53.6 µM), for inactives: at the highest dose activity change, negative = inhibition, hits mostly inhibitors; 5.4% of 310,000 active; also: nearly all actives have a fitted effect of over 60% in size
# Target sequence (P51450 whole entry, looked up, the tested form may be a part): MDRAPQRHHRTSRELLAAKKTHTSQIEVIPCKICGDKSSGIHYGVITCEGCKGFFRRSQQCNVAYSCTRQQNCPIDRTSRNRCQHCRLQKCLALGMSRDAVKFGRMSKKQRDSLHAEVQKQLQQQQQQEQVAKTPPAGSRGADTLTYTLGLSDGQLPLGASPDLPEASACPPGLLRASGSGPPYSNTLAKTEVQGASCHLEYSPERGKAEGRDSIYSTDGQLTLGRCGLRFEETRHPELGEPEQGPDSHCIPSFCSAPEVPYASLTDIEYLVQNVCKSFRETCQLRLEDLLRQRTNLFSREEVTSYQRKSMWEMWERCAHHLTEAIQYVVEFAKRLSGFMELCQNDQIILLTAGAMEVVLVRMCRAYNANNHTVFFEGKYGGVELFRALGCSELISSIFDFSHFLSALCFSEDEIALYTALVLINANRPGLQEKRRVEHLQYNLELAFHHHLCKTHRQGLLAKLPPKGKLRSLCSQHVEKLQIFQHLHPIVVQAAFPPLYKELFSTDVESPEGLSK
#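 Read-out: Photinus luciferase luminescence; inhibitors lower reporter signal. Insect Schneider cells with Gal4-ROR gamma fusion under metallothionein promoter, UAS reporter; 700 uM final copper sulfate induction, 20 hr, ambient temperature.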
# VP16 counter: Gal4-VP16 reporter inhibition counter-screen. Drosophila S2 Gal4-VP16 UAS-luciferase, luminescence, 20 h. Potency, µM (highest dose often 53.6 µM), without a hit: at the highest dose activity, negative = inhibition, actives largely listed as inhibitors. 3.5% of 310,000 active. AID 2546;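 also: Gal4-VP16 expression switched on by copper sulfate through the metallothionein promoter; nearly all actives have a fitted effect of over 50% in size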
# 12-LOX inh: ALOX12 (human) lipoxygenase inhibition; AID 1671190; P18054; Potency, µM (highest dose often 108 µM), without a hit: at the top dose activity change, negative = inhibition, most hits filed as inhibitors; 1.1% of 580,000 active; purified 12hLO, xylenol orange hydroperoxide absorbance
#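 Purified human 12hLO (150 nM final) in 25 mM Hepes, 0.01% Triton X-100, pH 7.0 was preincubated 15 min at room temperature with compound. Then 40 uM arachidonic acid was added, 30 min. Hydroperoxide was read by Fe-XO absorbance ratio 573/405 nm.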
# ELG1 DNA repair: inhibitors of ELG1-dependent DNA repair in HEK293T cells | HEK293T ELG1-luciferase reporter, luminescence, 16 h; DNA damage induced by 5-fluorouridine | Potency, µM (highest dose often 46.1 µM), inactives show at the highest dose activity change, negative = inhibition, actives largely listed as inhibitors | 2.3% of 330,000 active; also: nearly all actives have a fitted effect of over 55% in size
#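 Quantitative HTS, concentration-response format. 2,000 cells/well co-treated with 5-fluorouridine and compound, 16 hr in 5% CO2 at 37 °C; ONE-Glo luminescence read after 30 min.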
# * = called active by the depositor; i = inactive; ? = inconclusive; nt = not tested or not shown; [ ] = another dose, or the depositor's remark. Shown are actives, neighbours in structure and some others; about 15% of the full set was active somewhere. Calls follow the shape of the dose curve; as a rule, active = well fitted curve in the direction sought with a large enough effect; inconclusive = small, poorly fitted or top-dose-only effect, or another doubt; inactive = no such curve, though single readings can be large; an effect the other way counts as inactive or inconclusive. % is scaled to controls: 0 for no effect and ±100 for the full control effect; potency is read from the fitted curve at half-maximal effect.
SMILES,TDP1 cell CPT,DT40 TDP1 no CPT,RORg inh,VP16 counter,12-LOX inh,ELG1 DNA repair
CNC(=O)C1(N2CCC[C@H]2C(=O)NCCOC)CCOCC1,nt,nt,nt,nt,10µM*,nt
CCOc1ccc(OCCC(=O)OCC(=O)Nc2c(C)cc(C)cc2Cl)cc1,nt,nt,nt,nt,-43.9%,nt
CCCCCN(C(=O)CCC(=O)OCc1cc(C)ccc1C)c1c(N)n(CCCC)c(=O)[nH]c1=O,23.1µM*,25.9µM*,nt,nt,nt,?
CN(CC1CCOC1)S(=O)(=O)c1ccc(C(F)(F)F)cc1 (stereo not drawn),nt,nt,nt,nt,7.3%,nt
CSc1nnc2c3ccccc3n(CCc3ccccc3)c2n1,7.31µM*,16.4µM*,8.4%,2.9%,-11.7%,-5.7%
COc1ccccc1NC(=O)c1ccc2c(Cl)c3c(nc2c1)CCCC3,0.3%,-2.0%,nt,nt,-28.8%,nt
CCc1ccc2c(c1)C1(NN=C(c3cccc4ccccc34)S1)C(=O)N2 (stereo not drawn),nt,nt,2.82µM*,2.82µM*,?,-24.4%
O=Cc1cn(CCC(=O)O)nc1-c1cccc2ccccc12,-3.1%,-1.4%,3.16µM*,11.2µM*,-5.1%,1.2%
Cc1ccc(C)c(N2CCN(c3ncnc4c3cnn4-c3ccccc3)CC2)c1,?,?,-5.0%,-17.0%,10.7%,?
CN1CCCCC(NC(=O)c2cccc([N+](=O)[O-])c2)C1=O (stereo not drawn),nt,nt,nt,nt,-16.3%,nt
CCOC(=O)c1cc2c(=O)n3ccccc3nc2n(CC2CCCO2)c1=NC(=O)c1ccccc1OCC (stereo not drawn),16.4µM*,14.6µM*,nt,nt,2.9%,nt
CCC(C)(C(=O)NC1CCCCC1)N(Cc1cccs1)C(=O)Cc1cccs1 (stereo not drawn),?,?,-17.4%,15.6%,-17.4%,-18.6%
Cc1coc(NC(=O)CSc2nc(-c3ccc(Cl)cc3)cc(C(F)(F)F)c2C#N)n1,20.6µM*,?,1.3%,1.9%,0.0%,3.4%
CCCCCC(O)(c1ccc(OCC)cc1)C(CN1CCOCC1)c1ccccc1 (stereo not drawn),?,16.4µM*,35.6%,-19.7%,0.0%,?
Cn1c(O)c(N=NC(=O)Cn2c(C(F)(F)F)nc3ccccc32)c2ccccc21,20.6µM*,13µM*,?,-8.2%,-11.4%,-22.7%
CC(=O)N1CCC([C@@H]2CN(C(=O)c3ccc(C#N)cc3)C[C@H]2CO)CC1,nt,nt,nt,nt,18.6%,nt
O=C(Nc1cccc(F)c1)C1CCN(C(=O)N2CCOc3ccccc32)CC1,?,?,4.2%,8.9%,7.0%,0.4%
CCC(C)(C(=O)NC1CCCC1)N(Cc1cccs1)C(=O)c1ccc2c(c1)OCO2 (stereo not drawn),18.4µM*,20.6µM*,6.1%,-10.6%,-3.3%,-2.9%
CCNc1nc(SC(C)C(N)=O)nc2ccccc12 (stereo not drawn),nt,nt,nt,nt,5.1%,nt
COc1ccc(CNC(=S)N/N=C/c2ccncc2)cc1,-4.9%,-0.1%,?,?,-24.0%,7.1%
Cc1ccc(/C=C2/C(=N)N3N=C(CC(=O)N4CCCC4)SC3=NC2=O)o1,?,?,?,-15.6%,?,20.2%
CCOC(=O)N1CCN(C(=O)c2ccccc2-c2ccccc2)CC1,3.66µM*,3.26µM*,-9.4%,-12.4%,50.2%,?
COc1ccccc1NS(=O)(=O)c1cc(NC(=S)Nc2cc(C)cc(C)c2)ccc1Cl,11.6µM*,5.17µM*,?,?,?,?
O=C(c1ccc(F)cc1)C1CCN(C(=O)NCc2ccccc2)CC1,16.4µM*,23.1µM*,17.3%[10 µM],4.2%,-4.6%,?
CON(C)C(=O)CC(CN(Cc1ccccc1)C(=O)OC(C)(C)C)c1ccc(Cl)cc1 (stereo not drawn),23.1µM*,?,nt,nt,?,?
SMILES,TDP1 cell CPT,DT40 TDP1 no CPT,RORg inh,VP16 counter,12-LOX inh,ELG1 DNA repair
O=C(Cn1cncn1)N/N=C/c1ccccc1O,14.6µM*,13µM*,8.91µM*,?,7.1%,?
COc1ccccc1C1=NS(=O)(=O)N(C)C(C(=O)Nc2cccc(O)c2)=C1,nt,nt,nt,nt,-41.2%,nt
COC(=O)[C@]1(Cc2ccccc2)N[C@H](CN(C)C(=O)c2ccc(C)cc2)[C@@H]2C(=O)N(Cc3ccccc3)C(=O)[C@@H]21,?,18.4µM*,nt,nt,7.9%,?
COc1cc(F)ccc1-c1ccnc2nc(Cc3ccc(F)cc3)nn12,nt,nt,nt,nt,49.3%,nt
COc1ccc(S(=O)(=O)Nc2ccc(-n3cnnn3)cc2)cc1Br,?,-23.1%,nt,nt,-10.1%,-8.2%
O=C(NCC(F)F)C1CCCN(c2nc3ncccc3o2)C1 (stereo not drawn),nt,nt,nt,nt,57.1%[176 µM],nt
CCn1c2ccccc2c2cc(NC(=O)CSc3nnc(-c4cccc(F)c4)o3)ccc21,16.4µM*,14.6µM*,-4.6%,8.8%,76.4%,-9.5%
O=C(CSc1ccc2ccccc2n1)N/N=C/c1ccccc1O,5.17µM*,5.8µM*,1.41µM*,3.16µM*,-2.7%,16.4µM*
Cc1c(C(=O)N2CCCCC2)c(S(=O)(=O)N2CCc3ccccc32)c(C)n1C,-13.6%,11.5%,-4.4%,-0.9%,-2.0%,-4.9%
COc1ccc2c(c1)CCC1=C2NC(=S)NC1c1ccc(N(C)C)cc1 (stereo not drawn),?,16.4µM*,2.82µM*,3.55µM*,?,8.4%
Cc1cc(NCCCn2ccnc2)n2nc(C)c(-c3ccc(Cl)cc3)c2n1,16.4µM*,14.6µM*,0.5%,-13.1%,4.5%,?
Nc1ccccc1S(=O)(=O)Nc1cccc2cccnc12,nt,nt,1.58µM*,2.24µM*,nt,nt
COc1ccccc1N(C)S(=O)(=O)c1ccc(Cl)c(C(=O)OCc2c(C)noc2C)c1,?,23.1µM*,-15.8%,-8.7%[10 µM],-0.5%,-29.2%
COc1ccc(CCNC(=O)c2ccc(CS(=O)(=O)Cc3cccc(C)c3)o2)cc1OC,20.6µM*,11.6µM*,1.6%,-0.9%,-1.3%,23.1µM*
COc1ccc(C2CC(=O)c3cc(-c4nc(-c5ccc(Cl)cc5)cs4)c(=O)[nH]c3C2)cc1OC (stereo not drawn),-26.6%,?,nt,nt,?,nt
Cc1nc2c(-c3ccc(F)cc3)c(C)nn2c(C)c1CCC(=O)NCCN1CCOCC1,-7.0%,-11.7%,-32.9%,-1.1%,1.1%[57.4 µM],5.8%
Cn1c(=O)c2c(nc(SCCN3CCCCC3)n2C)n(C)c1=O,9.3%,7.7%,-22.8%,-10.7%,0.0%,2.1%
Clc1ccc(N2CCN(Cc3nnc(-c4ccc5c(c4)OCO5)o3)CC2)cc1,?,18.4µM*,nt,nt,-28.9%,nt
Cc1cc(C)c2c(=O)cc(C(=O)Nc3ccc(Cl)cc3)oc2c1,nt,nt,nt,nt,18.3%,nt
CC1CC(C)CN(C(=O)c2ccc(CSc3nc4ccncc4[nH]3)cc2)C1 (stereo not drawn),?,11.6µM*,?,-6.3%,3.7%,-12.2%
